“And” between values parts separate entries of the source, which are not always exact repeats. Equal values may be shown once. This is part of a sample that, as a whole, favours compounds with a hit. Of some 79,000 tested, about 15% had one in any assay. The source made the active and inactive calls. No stated cut-off is given here; in the data, active means growth inhibition above about 70%; inactive means the rest.

The text below walks through data of PubChem BioAssay (NCI).

A short description of this test: NCI Yeast Anticancer Drug Screen. Data for the mec2-1 strain (AID 157). The following applies: S. cerevisiae mec2-1 strain, active compounds read high; at 50.0 µM unless noted. The method, boiled down:
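mec2-1 yeast strain, carrying an alteration in DNA damage repair or cell cycle control, was exposed to compounds; growth inhibition was measured relative to vehicle-treated controls.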
On to `Clc1cccc(Cl)c1C1SCc2nc3cc4ccccc4cc3n21` (centres undefined), for which the growth inhibition was -12.1% (inactive).
Turning to `COc1ccc(C(=O)/C=C/N)c(OC)c1`, the growth inhibition is -25.4% (inactive).
As to `O=C1N=C2Sc3ccc4ccccc4c3N2C1=O`, the growth inhibition is 2.55% (inactive).
On to `COC1C(O)C(n2ncc3c(SC)nc(SC)nc32)OC1C(O)CO` (centres undefined), for which the growth inhibition was -3.95% (inactive).
On to `CCNC(=O)CCCC(=O)OC`, for which the growth inhibition is 4.55% (inactive).
In the case of `Cc1ccc2nc(=O)c3cccnc3n2c1`, the growth inhibition was 31.1% (inactive).
As to `S=C(Nc1ccc2c(c1)oc1ccccc12)c1cccs1`, the growth inhibition is 16.6% (inactive).
Consider `O=C1C(N2CCCCC2)=C(c2ccccc2)c2ccccc21`, for which the growth inhibition is 7.5% (inactive).
As to `CCOC(=O)CNC(=O)SCc1ccccc1`, the growth inhibition was -6.2% (inactive).
For `OCCN1CCCCCCC1` the value was -6.15% (inactive) and -3.8% (inactive).
With `Cc1cc(C(=O)O)c(C(=O)O)c(Cl)n1`, the growth inhibition is -5% (inactive).
As for `CC(=O)N(C(=O)CC(=O)NNCc1ccccc1Cl)c1ccc(Cl)cc1`, the growth inhibition is -14.2% (inactive).
`NC(=O)c1ccc(-c2csc(=S)[nH]2)s1`: the growth inhibition was -9.7% (inactive).
For `O=C1CCC(=O)N1N1C(=O)CCC1=O` the value was -24.2% (inactive); for `O=[N+]([O-])c1ccc(-n2nnc(C3=NCCCN3)c2-c2ccc(Cl)cc2)cc1`, -8.1% (inactive).
For `Clc1nc(-c2ccccc2)ns1`, the growth inhibition is -9.3% (inactive).
On to `CC1(C)SC(c2ccccc2)SC(c2ccccc2)S1` (centres undefined), for which the growth inhibition is 1.4% (inactive).
In the case of `CS(=O)(=O)Nc1c(-c2ccccc2)oc2ccccc2c1=O`, the growth inhibition was -0.8% (inactive).
For `COc1cc(CNc2ccccc2)ccc1O` the value was 6.1% (inactive).
Regarding `CC(=O)Oc1cccc2c1C(=O)c1c(OC(C)=O)cc(C)cc1C2=O`, the growth inhibition was 5.35% (inactive).
For the compound `CC(C)C1Oc2ccc(Br)cc2C1O` (centres undefined), the growth inhibition was 8.15% (inactive).
Take `NC(=S)/N=C(/c1nc2ccc(Cl)cc2[nH]c1=O)C(O)c1ccccc1Cl` (centres undefined): the growth inhibition is -21.8% (inactive).
In the case of `CC1=CP(=O)(c2ccccc2)CC1` (centres undefined) (tested in a mixture with another compound), the growth inhibition was -9.2% (inactive).
In the case of `CC(=O)c1ccc(Cl)cc1Cl`, the growth inhibition was -11.8% (inactive).
As to `CCOC(=O)CSc1nc(-c2ccccc2)c(C#N)c(=O)[nH]1`, the growth inhibition is 1.2% (inactive).
For `CN1CCC(O)CC1` the value was -23.4% (inactive); for `O=C(Cc1nc2ccccc2s1)C(=O)Nc1cccc(C(F)(F)F)c1`, 8.75% (inactive).
In the case of `CCC1=CCN(c2ccccn2)OC1c1ccc(OC)cc1` (centres undefined), the growth inhibition is 13.7% (inactive).
Take `CCOC(=O)c1cccc(N)c1C(=O)OCCN(CC)CC`: the growth inhibition is 0.15% (inactive).
With `CC(=O)Oc1c(I)cc(Cc2nc(C)oc2C)cc1I`, the growth inhibition was -1.15% (inactive).
Consider `NC1N=Nc2ccccc21` (centres undefined), for which the growth inhibition was -5.95% (inactive).
Turning to `Cc1cc(N(CCC#N)CCC#N)ccc1/C=N/NC(=O)c1ccccc1`, the growth inhibition is -2.35% (inactive).
For `CC/C(=N/NC(N)=O)c1ccc(C)cc1`, the growth inhibition was -11.8% (inactive).
The result for `CC[O-].CC[O-].CN(C)c1ccc([O-])cc1.CN(C)c1ccc([O-])cc1.[Ti+4]` reads 9.5% (inactive); that for `CC(=O)OCC(C)(O)C#N` (centres undefined), -0.2% (inactive).
With `CC(=NCCCCN=C(C)c1cc(O)cc(Br)c1O)c1cc(O)cc(Br)c1O.[Co]`, the growth inhibition was 17.9% (inactive).
`O=C1c2ccccc2C(=O)N1c1ccc(OCCN2CCCCC2)cc1`: the growth inhibition is -1.7% (inactive).
The result for `CCOc1c(N=Nc2ccc(Cl)cc2Cl)c(C)nn1C(=S)SC` reads 16.1% (inactive).
The result for `NC(=O)C1CC1` reads 2.25% (inactive).
